This is a sample that favours compounds with a hit; in the whole collection about 9.2% have one here.
HttQ103 aggreg: qHTS Multiplex Assay to Identify Dual Action Probes in a Cell Model of Huntington: Aggregate Formation (GFP) | PC12 HttQ103-GFP aggregates, Acumen cytometry, 40 h | Potency, µM (titrated, usually from 46.1 µM), without a hit: at the top dose activity change, negative = inhibition, most hits filed as inhibitors | hit rate 1.1% among 220,000; active = well fitted curve in the direction sought with a large enough effect; inconclusive = small, poorly fitted or top-dose-only effect, or another doubt; inactive = no such curve, though single readings can be large; an effect the other way counts as inactive or inconclusive; note: % is set by controls: 0 for no effect and ±100 for the full control effect; nearly all actives have a fitted effect of over 60% in size
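Quantitative HTS on tebufenozide-induced (100 nM) PC12 cells stably expressing polyQ103 Huntingtin exon 1–GFP. Reduction of bright GFP aggregates, detected by laser scanning cytometry after lysis, identified actives across the titration.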
ALDH1A1 block: qHTS Assay for Inhibitors of Aldehyde Dehydrogenase 1 (ALDH1A1); Aldehyde dehydrogenase 1A1 (Homo sapiens), P00352; Potency, µM (doses to about 75.3 µM), without a hit: at the highest dose activity, negative = inhibition, actives largely listed as inhibitors; hit rate 7.3% among 220,000; Purified ALDH1A1, NADH fluorescence, propionaldehyde substrate;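 note: plate controls were no enzyme wells and a reference inhibitor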
Target sequence (P00352 whole entry, looked up): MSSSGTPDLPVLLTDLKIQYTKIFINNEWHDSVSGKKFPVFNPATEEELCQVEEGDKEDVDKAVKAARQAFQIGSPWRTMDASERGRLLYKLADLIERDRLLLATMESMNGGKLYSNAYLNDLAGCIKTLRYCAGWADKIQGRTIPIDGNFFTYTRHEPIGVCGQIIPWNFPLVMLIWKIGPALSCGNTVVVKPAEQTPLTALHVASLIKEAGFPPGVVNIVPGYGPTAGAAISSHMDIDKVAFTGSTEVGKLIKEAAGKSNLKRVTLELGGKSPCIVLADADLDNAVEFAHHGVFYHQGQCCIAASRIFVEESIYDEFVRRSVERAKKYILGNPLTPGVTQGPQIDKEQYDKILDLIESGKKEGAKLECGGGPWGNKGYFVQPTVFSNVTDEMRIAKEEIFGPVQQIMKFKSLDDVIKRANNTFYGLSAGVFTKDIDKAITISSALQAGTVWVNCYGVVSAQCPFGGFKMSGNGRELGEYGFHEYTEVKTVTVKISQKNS
HTT ATP protect: qHTS Multiplex Assay to Identify Dual Action Probes in a Cell Model of Huntington: Cytoprotection (ATP) | PC12 HTT-Q103 induced, cytoprotection, ATP luminescence, 40 h | AID 1471, 2008 | Potency, µM (doses to about 56.4 µM), for the others: cytoprotection (ATP increase), actives largely listed as activators | hit rate 0.14% among 230,000; active = well fitted curve in the direction sought with a large enough effect; inconclusive = small, poorly fitted or top-dose-only effect, or another doubt; inactive = no such curve, though single readings can be large; an effect the other way counts as inactive or inconclusive; note: % of control where 0% means no effect; nearly all actives have a fitted effect of over 45% in size
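Huntington model: PC12 line, ecdysone-inducible HTTQ103 exon1–GFP, tebufenozide 100 nM. Test articles in a dose series. Endpoint luminescence from cellular ATP.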
JMJD2E inh: qHTS Assay for Inhibitors of Human Jumonji Domain Containing 2E (JMJD2E); Lysine-specific demethylase 4E (Homo sapiens), B2RXH2; JMJD2E catalytic domain, FDH-coupled NADH fluorescence (FDH is formaldehyde dehydrogenase); Potency, µM (doses to about 57.1 µM), without a hit: top-dose activity change, negative = inhibition, usual class: inhibitors; hit rate 1.6% among 230,000;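 note: 0% = wells with enzyme and -100% = buffer wells without enzyme; nearly all actives have a fitted effect of over 50% in size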
Lamin A splicing: qHTS Assay for Modulators of Lamin A Splicing; HeLa LMNA splicing GFP/RFP minigene ratio, 48 h; Potency, µM (highest dose often 46.1 µM), for the others: top-dose ratio change, negative = inhibition, hits mostly inhibitors; hit rate 0.01% among 200,000; AID 1487, 2009; active = well fitted inhibition curve with a large enough effect in the signal ratio, with a control signal flat, not every such curve was filed as active; inconclusive = small, poorly fitted or top-dose-only effect, or effect the other way, or a change in a side signal; the % refers to the signal ratio; note: % is set by controls: 0 for no effect and ±100 for the full control effect
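S3 HeLa cells stably expressing lamin A-EGFP splicing minigene plus DsRed2, 600 cells/well, 48 h compound exposure at 37C. Laser-scanning cytometry; analysed as GFP (500-530 nm)/RFP (575-640 nm) total intensity ratio; 0.5% DMSO vehicle.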
HPGD inh: qHTS Assay for Inhibitors of HPGD (15-Hydroxyprostaglandin Dehydrogenase); AID 894, 2007; purified HPGD, NADH fluorescence kinetic, PGE2 substrate; hit rate 4.3% among 150,000; Potency, µM, without a hit: at the top dose activity change, negative = inhibition, most hits filed as inhibitors; note: % is set by controls: 0 for no effect and ±100 for the full control effect
Target sequence (P15428 whole entry, looked up): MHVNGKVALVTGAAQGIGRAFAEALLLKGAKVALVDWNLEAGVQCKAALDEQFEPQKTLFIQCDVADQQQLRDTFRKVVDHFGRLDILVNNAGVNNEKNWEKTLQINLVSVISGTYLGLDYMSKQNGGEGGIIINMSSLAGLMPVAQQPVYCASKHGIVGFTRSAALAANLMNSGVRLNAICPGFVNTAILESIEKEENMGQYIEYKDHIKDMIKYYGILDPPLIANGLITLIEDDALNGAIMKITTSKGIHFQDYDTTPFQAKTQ
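NADH formation kinetics: reaction with 30 uM PGE2 and 1 mM NAD+ (final), 20 nM enzyme, Tris-HCl pH 8 with Tween 20, after 15 min compound preincubation at room temperature. Fluorescence change, last versus first of five reads.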
Starred values were filed as active, the others as inactive; ? = inconclusive; · = no result shown; [ ] = remark or other dose. Unless noted, calls come from the whole dose curve; as a rule, active = well fitted inhibition curve with a large enough effect (not every such curve was filed as active); inconclusive = small, poorly fitted or top-dose-only effect, or another doubt; inactive = no such curve, though single readings can be large or run the other way. Potency is the fitted concentration of half-maximal effect.

SMILES	HttQ103 aggreg	ALDH1A1 block	HTT ATP protect	JMJD2E inh	Lamin A splicing	HPGD inh
COc1ccc(-c2c(C(C)=O)c(C)nc3sc4c(=O)[nH]nnc4c23)cc1	6%	?	23%[10 µM]	-1%	16%	18µM*
O=C(COC(=O)C1CC(=O)N(Cc2ccco2)C1)c1ccc(OC(=O)c2ccccc2)cc1 (stereo unspecified)	11%	14µM*	17%[10 µM]	0%	-4%	28µM*
CC1=CC(=C(C#N)C#N)C=C(C)N1CCC(C)C	-20%	28µM*	14%	?	?	·
CCOc1ccccc1C(C(=O)NC1CCCC1)N(Cc1ccco1)C(=O)CNC(=O)c1ccco1 (stereo unspecified)	-3%	1.8µM*	21%[10 µM]	3%	-15%	-6%
CC(=O)OCC1=C(C(=O)O)N2C(=O)C(NC(=O)CSc3ccncc3)[C@@H]2SC1 (stereo partly specified)	·	8%	?	-1%	·	-7%
COc1ccc(C(=O)N2CCc3ccccc32)cc1	7%	4%	18%[10 µM]	11%	-8%	-17%
Cc1c(C(=O)NCc2ccccc2)sc2nc3n(c(=O)c12)CCCCC3	·	·	·	·	3%[46 µM]	·
N#Cc1ccc(C(=O)OCC(=O)Nc2ccc(N3CCOCC3)cc2)cc1	-2%	?	-27%	5%	-17%[46 µM]	·
CCOc1ccc(NC(=O)CN(c2ccc(CC)cc2)S(=O)(=O)c2c(C)noc2C)cc1	·	·	·	·	6%[46 µM]	·
Cc1ccc(C)n1-n1cnc2scc(-c3cccs3)c2c1=O	8%	?	-9%	-5%	-2%	-5%
COC(=O)c1c(NC(=O)C2CCCO2)sc2c1CCC2 (stereo unspecified)	-17%	14µM*	6%	?	16%	-24%
O=C(c1ccc(NC(=S)NCc2ccc(Cl)cc2)cc1)N1CCCCC1	-13%	?	·	2%	·	·
NC(Cc1cnc[nH]1)C(=O)Nc1ccc2ccccc2c1 (stereo unspecified)	·	3%	·	16%	-11%	-15%
O=C(Cc1cccs1)Nc1cccc(-c2nc3cc4ccccc4cc3[nH]2)c1	25µM*	?	·	?	?	?
S=C(c1ccc(-c2ccc(Cl)cc2)o1)N1CCCCC1	?	?	3%[10 µM]	-5%	-2%	-22%
Cc1nn(CCc2nc(-c3ccco3)cs2)c2[nH]c(=O)cc(C(F)(F)F)c12	4%	2.5µM*	-11%[10 µM]	?	7%	?
COc1cccc(OC)c1C(=O)NC(=S)Nc1ccc2c(c1)OCCO2	21%	-2%	-55%	-10%	·	·
C(=C\c1ccccc1)/CN1CCN(Cc2nc(Cc3ccccc3)no2)CC1	1%[9.22 µM]	13µM*	-3%[10 µM]	-10%	?	·
CCCCc1nc2c(c3c1C[C@H](C)OC3)CN(C(=O)NCCc1c[nH]c3ccccc13)CC2	·	14%[13.5 µM]	25%[10 µM]	2%[11.4 µM]	-5%[9.22 µM]	0%
COc1ccc(NC(=O)C2CCN(C(=O)c3ccccc3)CC2)c(OC)c1	16%	1.6µM*	8%	1%	15%	-13%
COc1ccc(CCNC(=O)C2CCC(CNS(=O)(=O)c3ccc(C)cc3)CC2)cc1OC (stereo unspecified)	·	·	·	·	0%[46 µM]	·
NC(=O)/C(=N\O)c1ccccc1	2%	10%	-24%	5%	0%	2%
Cc1cc(C)nc(NC(=O)C(c2ccccc2)c2ccccc2)c1	-30%	14µM*	43%[10 µM]	-6%	-1%	-1%
COc1ccc(CNC(=O)COC(=O)c2ccccn2)cc1	-1%	25µM*	-4%	-6%	3%[46 µM]	·
Cc1ccnc(SCC(=O)c2cccc([N+](=O)[O-])c2)n1	5%	32µM*	1%[10 µM]	1%	-3%	-19%
SMILES	HttQ103 aggreg	ALDH1A1 block	HTT ATP protect	JMJD2E inh	Lamin A splicing	HPGD inh
CCCC(=O)C1=C(c2ccccc2)C(C#N)(C#N)C(C#N)=C1N	5%	?	-1%[0.074 µM]	?	10%	1.4µM*
CCCSc1nnc2[nH]c(=O)cc(N)n12	5%	5%	18%[10 µM]	4%	-15%	-8%
Cc1c(Br)c([N+](=O)[O-])nn1CC(=O)Nc1sc2c(c1C(=O)OC(C)C)CCCC2	-5%	-10%	-13%	-1%	1%	-24%
Cc1cc(F)ccc1NCc1cc2c(cc1[N+](=O)[O-])OCO2	0%	11µM*	1%[10 µM]	-7%	15%	-17%
COc1cccc(CN2CCNC(=O)C2CC(=O)NCc2cc(C(C)C)no2)c1 (stereo unspecified)	-1%[9.22 µM]	-12%	-3%[10 µM]	-19%	18%[46 µM]	·
Cc1[nH]nc2c1C(c1ccsc1)C1=C(CC(C)(C)CC1=O)N2 (stereo unspecified)	18%	?	?	?	?	·
CCOC(=O)CN1C(=O)C(=O)c2cccc(C)c21	?	0.025µM*	9%[10 µM]	-1%	-15%	-15%
COc1ccc2nc(SCC(=O)NN)cc(C)c2c1	2%	13µM*	-18%	3%	-21%	-19%
CCOc1cc(NC(=O)CCl)c(OCC)cc1NC(=O)CCl	24%[9.22 µM]	·	-20%[10 µM]	?	·	·
O=C(Nc1ccc(Cl)cc1C(=O)NCC1CCCO1)c1ccc(Cl)cc1Cl (stereo unspecified)	-5%	3%	-1%[10 µM]	-29%	-5%	-1%
Cc1ccc(-c2ccccc2)n1-c1ccc(C(=O)O)cc1	?	25µM*	9%[10 µM]	-5%	-2%	-5%
Nn1c(SCc2cccc(C(F)(F)F)c2)nnc1-c1ccco1	25%	22µM*	0%	-9%	-4%	-18%
COCCn1cnnc1SCC(=O)Nc1cccc(S(=O)(=O)N(C)c2ccccc2)c1	17%	5.6µM*	19%	-5%	·	·
COc1ccc(N2CCN(C(=O)c3cnc(N4CCCC4)nc3C)CC2)cc1	·	·	·	·	7%[46 µM]	·
CC(C)C[C@@H](CC(=O)N[C@@H](CCCN)CC(=O)N[C@@H]1CCCC[C@H]1C(=O)N[C@H](CC(=O)N[C@@H](CCC(=O)O)CC(=O)O)Cc1ccccc1)NC(=O)[C@@H]1CNCC[C@H]1N	·	-13%	?	-11%	·	-2%
Cc1nnc(SCCn2c(N3CCN(C)CC3)nc3c2c(=O)[nH]c(=O)n3C)s1	-3%	9%	-7%	-3%	5%	-6%
O=C(COC(=O)c1cnc(Cl)c(Cl)c1)NCc1cccs1	15%	20µM*	-14%	0%	17%[46 µM]	·
O=S(=O)(c1cnc(Cl)c(Cl)c1)N1CCCc2ccccc21	0%	3.2µM*	-25%[10 µM]	1%	-7%	-13%
Cc1onc(-c2c(F)cccc2Cl)c1C(=O)OCn1nnc2ccccc2c1=O	-30%	-3%	-1%[10 µM]	-5%	?	13µM*
Cc1ccc(N2C(=O)CSC23C(=O)N(CC(=O)NCc2ccccc2)c2ccccc23)cc1 (stereo unspecified)	·	·	·	·	-23%[46 µM]	·
CCn1c(N)c(C(=O)NCCCOC)sc1=S	28%	3.2µM*	-7%	?	-2%	14µM*
NC(=NCc1ccc2c(c1)OCO2)NC(=O)c1ccccc1	·	-1%	·	4.5µM*	8%[46 µM]	·
O=C(NCCc1ccccc1)C(=O)NC1CCCCC1	-10%	7%	11%	-2%	6%	5%
